From PubChem BioAssay AID488969 (Vanderbilt High Throughput Screening Facility, 2010)
Whole data set: some 110,000 compounds, median “z-score” near -0.1, cut for the highest 2% near 2. What follows is part of a selection rich in the highest values, with near analogues and random picks from the rest. Active and inactive are the calls of the source.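 How the source made its calls: active means z-score in the third read window above 3 or below -3; inactive means the rest.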

biological target: Metabotropic glutamate receptor 8 (Rattus norvegicus) (UniProt P70579); experiment: rat mGluR8 modulators via GIRK flux, primary screen, cell-based, thallium flux, HTS (AID 488969); conditions: HEK293 rat mGluR8, GIRK (G protein-gated inwardly rectifying potassium channel) thallium flux, FluoZin2; at 10 µM; stronger effect = higher value; submaximal glutamate (EC20) added with thallium
Sequence (P70579 whole entry, looked up): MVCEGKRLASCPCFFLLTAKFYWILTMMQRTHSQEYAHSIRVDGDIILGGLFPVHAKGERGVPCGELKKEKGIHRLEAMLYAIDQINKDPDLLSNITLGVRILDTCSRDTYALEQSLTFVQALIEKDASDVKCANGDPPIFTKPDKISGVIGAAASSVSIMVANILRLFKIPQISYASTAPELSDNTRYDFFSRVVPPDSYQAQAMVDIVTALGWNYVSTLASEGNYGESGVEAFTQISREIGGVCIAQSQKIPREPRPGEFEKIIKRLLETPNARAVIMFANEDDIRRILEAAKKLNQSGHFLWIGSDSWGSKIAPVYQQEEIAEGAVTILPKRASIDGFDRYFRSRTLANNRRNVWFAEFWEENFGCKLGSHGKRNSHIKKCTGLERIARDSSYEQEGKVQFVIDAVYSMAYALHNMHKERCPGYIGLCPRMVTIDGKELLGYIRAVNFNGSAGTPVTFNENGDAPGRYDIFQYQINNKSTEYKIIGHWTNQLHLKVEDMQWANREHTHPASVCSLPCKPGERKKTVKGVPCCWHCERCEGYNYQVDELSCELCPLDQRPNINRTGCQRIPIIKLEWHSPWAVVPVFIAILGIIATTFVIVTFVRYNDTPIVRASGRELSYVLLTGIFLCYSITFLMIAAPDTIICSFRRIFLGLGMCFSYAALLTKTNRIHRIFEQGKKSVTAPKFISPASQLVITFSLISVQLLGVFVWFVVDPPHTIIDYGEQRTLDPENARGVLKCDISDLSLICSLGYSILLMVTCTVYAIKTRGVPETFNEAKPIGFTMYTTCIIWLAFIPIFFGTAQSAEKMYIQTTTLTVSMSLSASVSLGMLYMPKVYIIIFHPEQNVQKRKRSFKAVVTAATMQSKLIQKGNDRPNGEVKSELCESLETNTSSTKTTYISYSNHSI

Compared with `O=C(CSCCc1ccccn1)Nc1ccc(Br)cn1`, `Nn1c(SCc2ccccc2)nnc1-c1ccccn1` is higher in z-score: -0.0969 for the first, 0.00631 for the second.

First: CCc1nnc(NC(=O)c2cc(S(=O)(=O)N3CCN(c4ccccc4)CC3)ccc2Cl)s1
Second: CC(C)OC(=O)CSc1nnc(SCc2cccc3ccccc23)s1
The z-score of the first is lower: -0.438 for the first, -0.157 for the second.

Going from `CCOc1cc(/C=N/O)cc(Br)c1OCC` to `CCCCOc1c(Br)cc(/C=N/O)cc1OCC`, the z-score rises from -0.564 to 2.8.

First: CCCOc1c(Br)cc(/C=N/O)cc1OC
Second: COc1cc(NC(=O)c2cc(OC)c(OC)c(OC)c2)c(OC)cc1NC(=O)CN1CCCCC1
The z-score of the first is higher: -0.858 for the first, -2.33 for the second.

Compared with `CCOc1ccc(NC(=O)CN2CCN(CC(=O)Nc3ccc(F)c(F)c3)CC2)cc1`, `COc1cc(NC(=O)CSCC(=O)Nc2cccc(C(F)(F)F)c2)c(Cl)cc1Cl` is lower in z-score: -0.0841 for the first, -0.193 for the second.

Compared with `N#Cc1cnn(Cc2ccccc2)c1N`, `S=c1[nH]nc(-c2ccco2)n1Cc1ccccc1` is higher in z-score: -0.318 for the first, 0.271 for the second.

Going from `CCOC(=O)C1CCCN(Cc2nc(N)nc(Nc3ccc(Cl)cc3)n2)C1` (centres undefined) to `COc1ccc(C(=O)Cn2nnc(-c3ccccc3F)n2)cc1`, the z-score rises from -0.508 to -0.251.

Going from `Cc1cccc(NC(=S)NN(Cc2ccccc2)c2ccccc2)c1C` to `CC(C)c1ccccc1NC(=S)NN(Cc1ccccc1)c1ccccc1`, the z-score falls from -0.141 to -0.164.

Compared with `c1ccc(-c2ccc(-c3cnc4n3CCCCC4)cc2)cc1`, `Cc1ccc(-c2n[nH]c(=S)n2Cc2ccccc2)cc1` is lower in z-score: 0.704 for the first, -0.277 for the second.

Going from `O=C(O)CCCCNS(=O)(=O)c1ccc(Cl)c(C(F)(F)F)c1` to `CC(C)Oc1cc(NC(=O)CS(=O)CC(=O)Nc2cccc(C(F)(F)F)c2)c(Cl)cc1Cl` (centres undefined), the z-score rises from -0.602 to 2.75.

Compared with `O=C(NNC(=O)c1cccnc1SCc1cccc([N+](=O)[O-])c1)c1ccc(F)cc1`, `Cc1ccc(C(=O)NNC(=O)c2cccnc2SCc2cccc([N+](=O)[O-])c2)cc1` is lower in z-score: 0.33 for the first, -0.0883 for the second.

Going from `CCN1/C(=C2\C(=O)N(C)C(=S)N2C)C=Cc2ccccc21` to `Cc1cccc(-c2n[nH]c(=S)n2Cc2ccccc2)c1`, the z-score rises from -0.543 to 1.74.

Compared with `S=c1[nH]nc(-c2cc3ccccc3o2)n1Cc1ccccc1`, `CC(C)Cn1c(-c2ccc(Br)o2)n[nH]c1=S` is lower in z-score: 2.66 for the first, 1.12 for the second.

First: C[N+]1(CC2COC3(CCCCC3)O2)CCCC1 (centres undefined)
Second: CC(=O)NCCn1c(SCC(=O)NCC2CCCO2)nc2ccccc2c1=O (centres undefined)
The z-score of the first is lower: -0.214 for the first, 0.564 for the second.

First: CCN(CC)S(=O)(=O)c1cccc(-c2nnc(C(=O)c3ccc(C(F)(F)F)cc3)o2)c1
Second: CC(C)Oc1cc(NC(=O)CSCC(=O)Nc2cccc(C(F)(F)F)c2)c(Cl)cc1Cl
The z-score of the first is higher: -0.091 for the first, -0.183 for the second.

For `Fc1ccccc1NC(=S)NN(Cc1ccccc1)c1ccccc1`, the z-score was 5.03 (active).
For `O=C(NNC(=O)c1cccnc1SCc1cccc([N+](=O)[O-])c1)c1ccccn1`, the z-score was 3.29 (active).
For `S=c1[nH]nc(-c2ccc(Br)o2)n1Cc1ccccc1`, the z-score was 3.42 (active).
For `C1CCC2(CC1)OCC1(CO2)COC2(CCCCC2)OC1`, the z-score was 3.83 (active).
